These results are taken from PubChem BioAssay (Tox21).

The source made the active and inactive calls. A call without a number means that no potency is given here. The call rests on the fitted dose curve; in most records, active means well fitted curve in the direction sought with a large enough effect in the repeat runs; inconclusive means weak or mixed curves; inactive means flat fitted curve, though single readings scatter.

A short description of one assay: qHTS assay to test for compound auto fluorescence at 590 nm (red) in HEK293 cell free culture (AID 720683). Conditions: cell-free medium autofluorescence, Ex540/Em590 red; series mostly up to 91.3 µM. An outline of the steps:
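Cell-free wells of DMEM with 10% FBS received compound, and intrinsic fluorescence was read at excitation/emission 540/590 nm. Values expressed as equivalence to Rose Bengal sodium.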
A general note: Quantitative high-throughput screening tests each substance at several concentrations.
On to `O=C1c2c(O)cccc2Cc2cccc(O)c21`, for which the Potency result is “inactive”.

With `CC(=O)Nc1c(I)c(NC(C)=O)c(I)c(C(=O)O)c1I`, the Potency entry was “inactive”.

As for `Cn1c(=O)c2c(ncn2C)n(C)c1=O`, the Potency entry is “inactive”.

Consider `CNNCc1ccc(C(=O)NC(C)C)cc1`, for which the Potency entry is “inactive”.

As for `NC(=O)n1c(O)c(C(=O)c2cccs2)c2cc(Cl)ccc21`, the Potency result was “inactive”.

For the compound `O=C1O[C@H]([C@@H](O)CO)C(O)=C1O`, the Potency result is “inactive”.

A short description of a further assay: qHTS assay to test for compound auto fluorescence at 590 nm (red) in HepG2 cell free culture (AID 720684). Conditions: cell-free medium autofluorescence, red 540/590 nm; series mostly up to 91.3 µM. An outline of the steps:
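Compounds are added to culture medium (MEM, 10% FBS) lacking cells, then fluorescence is read at excitation 540 nm, emission 590 nm, with Rose Bengal sodium as the equivalency standard.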
On to `CC1(C)S[C@@H]2[C@H](NC(=O)[C@H](N)c3ccccc3)C(=O)N2[C@H]1C(=O)O`, for which the Potency result is “inactive”.

Regarding `CN(C)CCOC(C)(c1ccccc1)c1ccccn1` (stereo not drawn), the Potency entry is “inactive”.

As to `COc1ccc(OC(F)(F)F)cc1CN[C@H]1CCCN[C@H]1c1ccccc1`, the Potency entry is “inactive”.

Consider `CCCCCCCCCCCCCCCC[N+](C)(C)Cc1ccccc1`, for which the Potency entry was “inactive”.

For `Cc1cn([C@H]2C=C[C@@H](CO)O2)c(=O)[nH]c1=O`, the Potency result is “inactive”.

In the case of `Nc1ccc(O)c([N+](=O)[O-])c1`, the Potency result is “inactive”.

In the case of `CC(O)(P(=O)(O)O)P(=O)(O)O`, the Potency entry is “inactive”.

For `Cc1cc(C)nc(NS(=O)(=O)c2ccc(N)cc2)n1`, the Potency entry was “inactive”.

Take `CN(C)C(=S)SC(=S)N(C)C`: the Potency result is “inactive”.

With `NC1CCCCC1`, the Potency entry was “inactive”.

`Nc1c(N=Nc2ccc(-c3ccc(N=Nc4cc(S(=O)(=O)O)c5ccccc5c4N)cc3)cc2)cc(S(=O)(=O)O)c2ccccc12`: the Potency result is “inactive”.

Turning to `CCCCOC(=O)c1ccc(O)cc1`, the Potency entry was “inactive”.

For the compound `CC(C)C(=O)Nc1ccc([N+](=O)[O-])c(C(F)(F)F)c1`, the Potency result was “inactive”.

As to `Nc1ccc([N+](=O)[O-])cc1O`, the Potency entry is “inactive”.

For `Cc1cccc(C)c1`, the Potency result is “inactive”.

`CN(C)CCOC(c1ccccc1)c1ccccc1`: the Potency result is “inactive”.

Turning to `CN1CCc2cccc3c2[C@H]1Cc1ccc(O)c(O)c1-3`, the Potency entry was “inactive”.

`Nc1c2c(nc3ccccc13)CCCC2`: the Potency result was “inactive”.

For the compound `CCCCCCCCCCCC[N+](C)(C)Cc1ccccc1`, the Potency result was “inactive”.

With `COc1ccc2c(c1)c(CC(=O)O)c(C)n2C(=O)c1ccc(Cl)cc1`, the Potency entry was “inactive”.

Take `Oc1ccccc1`: the Potency result was “inactive”.

Take `COc1cccc(O)c1O`: the Potency result was “inactive”.

`Nc1ccc(S(N)(=O)=O)cc1`: the Potency entry was “inactive”.

In the case of `O=C1c2c(O)cccc2Cc2cccc(O)c21`, the Potency entry is “inactive”.

Turning to `CC(=O)Nc1c(I)c(NC(C)=O)c(I)c(C(=O)O)c1I`, the Potency result is “inactive”.

Consider `Cn1c(=O)c2c(ncn2C)n(C)c1=O`, for which the Potency result is “inactive”.

Turning to `CNNCc1ccc(C(=O)NC(C)C)cc1`, the Potency entry was “inactive”.

Regarding `NC(=O)n1c(O)c(C(=O)c2cccs2)c2cc(Cl)ccc21`, the Potency result is “inactive”.

With `O=C1O[C@H]([C@@H](O)CO)C(O)=C1O`, the Potency result is “inactive”.

A further assay in a line: qHTS assay to test for compound auto fluorescence at 460 nm (blue) in HepG2 cell free culture (AID 720685). Particulars: Cell-free culture medium, blue autofluorescence 405/460 nm; series mostly up to 91.3 µM. An outline of the steps: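 Compound (23 nL) or DMSO pinned into cell-free MEM with 10% FBS; blue fluorescence read at 405/460 nm excitation/emission, expressed as auto-fluorescence equivalency to triamterene.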
For the compound `CC1(C)S[C@@H]2[C@H](NC(=O)[C@H](N)c3ccccc3)C(=O)N2[C@H]1C(=O)O`, the Potency result is “inactive”.

With `CN(C)CCOC(C)(c1ccccc1)c1ccccn1` (stereo not drawn), the Potency result is “inactive”.

With `COc1ccc(OC(F)(F)F)cc1CN[C@H]1CCCN[C@H]1c1ccccc1`, the Potency result was “inactive”.

`CCCCCCCCCCCCCCCC[N+](C)(C)Cc1ccccc1`: the Potency result is “inactive”.

Take `Cc1cn([C@H]2C=C[C@@H](CO)O2)c(=O)[nH]c1=O`: the Potency entry was “inactive”.

For `Nc1ccc(O)c([N+](=O)[O-])c1`, the Potency entry is “inactive”.

On to `CC(O)(P(=O)(O)O)P(=O)(O)O`, for which the Potency entry is “inactive”.

With `Cc1cc(C)nc(NS(=O)(=O)c2ccc(N)cc2)n1`, the Potency result was “inactive”.

For `CN(C)C(=S)SC(=S)N(C)C`, the Potency entry is “inactive”.

On to `NC1CCCCC1`, for which the Potency result was “inactive”.

On to `Nc1c(N=Nc2ccc(-c3ccc(N=Nc4cc(S(=O)(=O)O)c5ccccc5c4N)cc3)cc2)cc(S(=O)(=O)O)c2ccccc12`, for which the Potency entry was “inactive”.

As for `CCCCOC(=O)c1ccc(O)cc1`, the Potency result is “inactive”.

Regarding `CC(C)C(=O)Nc1ccc([N+](=O)[O-])c(C(F)(F)F)c1`, the Potency result was “inactive”.

On to `Nc1ccc([N+](=O)[O-])cc1O`, for which the Potency entry was “inactive”.

For `Cc1cccc(C)c1`, the Potency entry is “inactive”.

On to `CN(C)CCOC(c1ccccc1)c1ccccc1`, for which the Potency entry is “inactive”.

Take `CN1CCc2cccc3c2[C@H]1Cc1ccc(O)c(O)c1-3`: the Potency entry is “inactive”.

On to `Nc1c2c(nc3ccccc13)CCCC2`, for which the Potency entry is “inactive”.

In the case of `CCCCCCCCCCCC[N+](C)(C)Cc1ccccc1`, the Potency result is “inactive”.

`COc1ccc2c(c1)c(CC(=O)O)c(C)n2C(=O)c1ccc(Cl)cc1`: the Potency entry is “inactive”.

Turning to `Oc1ccccc1`, the Potency result is “inactive”.

For the compound `COc1cccc(O)c1O`, the Potency entry was “inactive”.

As to `Nc1ccc(S(N)(=O)=O)cc1`, the Potency result was “inactive”.

Consider `O=C1c2c(O)cccc2Cc2cccc(O)c21`, for which the Potency result was “inactive”.

Regarding `CC(=O)Nc1c(I)c(NC(C)=O)c(I)c(C(=O)O)c1I`, the Potency entry is “inactive”.

In the case of `Cn1c(=O)c2c(ncn2C)n(C)c1=O`, the Potency entry was “inactive”.

For `CNNCc1ccc(C(=O)NC(C)C)cc1`, the Potency result was “inactive”.

Turning to `NC(=O)n1c(O)c(C(=O)c2cccs2)c2cc(Cl)ccc21`, the Potency result is “inactive”.

Take `O=C1O[C@H]([C@@H](O)CO)C(O)=C1O`: the Potency result is “inactive”.

Another assay is described as follows: qHTS assay to test for compound auto fluorescence at 535 nm (green) in HepG2 cell free culture (AID 720686). Particulars: Cell-free medium, green autofluorescence 485/535 nm; series mostly up to 91.3 µM.
On to `CC1(C)S[C@@H]2[C@H](NC(=O)[C@H](N)c3ccccc3)C(=O)N2[C@H]1C(=O)O`, for which the Potency result is “inactive”.

In the case of `CN(C)CCOC(C)(c1ccccc1)c1ccccn1` (stereo not drawn), the Potency entry was “inactive”.

For `COc1ccc(OC(F)(F)F)cc1CN[C@H]1CCCN[C@H]1c1ccccc1`, the Potency result was “inactive”.

`CCCCCCCCCCCCCCCC[N+](C)(C)Cc1ccccc1`: the Potency entry was “inactive”.

Regarding `Cc1cn([C@H]2C=C[C@@H](CO)O2)c(=O)[nH]c1=O`, the Potency result is “inactive”.

For the compound `Nc1ccc(O)c([N+](=O)[O-])c1`, the Potency result is “inactive”.

As for `CC(O)(P(=O)(O)O)P(=O)(O)O`, the Potency entry is “inactive”.

Regarding `Cc1cc(C)nc(NS(=O)(=O)c2ccc(N)cc2)n1`, the Potency result was “inactive”.

Take `CN(C)C(=S)SC(=S)N(C)C`: the Potency entry was “inactive”.

On to `NC1CCCCC1`, for which the Potency result was “inactive”.

As for `Nc1c(N=Nc2ccc(-c3ccc(N=Nc4cc(S(=O)(=O)O)c5ccccc5c4N)cc3)cc2)cc(S(=O)(=O)O)c2ccccc12`, the Potency entry is “inactive”.

In the case of `CCCCOC(=O)c1ccc(O)cc1`, the Potency result is “inactive”.

Consider `CC(C)C(=O)Nc1ccc([N+](=O)[O-])c(C(F)(F)F)c1`, for which the Potency result was “inactive”.

As to `Nc1ccc([N+](=O)[O-])cc1O`, the Potency result was “inactive”.

For the compound `Cc1cccc(C)c1`, the Potency entry is “inactive”.

As for `CN(C)CCOC(c1ccccc1)c1ccccc1`, the Potency result is “inactive”.

Take `CN1CCc2cccc3c2[C@H]1Cc1ccc(O)c(O)c1-3`: the Potency entry was “inactive”.

In the case of `Nc1c2c(nc3ccccc13)CCCC2`, the Potency entry was “inactive”.

Take `CCCCCCCCCCCC[N+](C)(C)Cc1ccccc1`: the Potency entry was “inactive”.

`COc1ccc2c(c1)c(CC(=O)O)c(C)n2C(=O)c1ccc(Cl)cc1`: the Potency entry was “inactive”.

`Oc1ccccc1`: the Potency result is “inactive”.

Take `COc1cccc(O)c1O`: the Potency result was “inactive”.

`Nc1ccc(S(N)(=O)=O)cc1`: the Potency entry is “inactive”.

Regarding `O=C1c2c(O)cccc2Cc2cccc(O)c21`, the Potency result was “inactive”.

For the compound `CC(=O)Nc1c(I)c(NC(C)=O)c(I)c(C(=O)O)c1I`, the Potency result was “inactive”.

Consider `Cn1c(=O)c2c(ncn2C)n(C)c1=O`, for which the Potency entry was “inactive”.

For the compound `CNNCc1ccc(C(=O)NC(C)C)cc1`, the Potency result is “inactive”.

Regarding `NC(=O)n1c(O)c(C(=O)c2cccs2)c2cc(Cl)ccc21`, the Potency result is “inactive”.

In the case of `O=C1O[C@H]([C@@H](O)CO)C(O)=C1O`, the Potency entry was “inactive”.
